# PubChem BioAssay (Tox21)
# “And” between values parts separate entries of the source, which are not always exact repeats. Equal values may be shown once. Records with an inconclusive call do not appear. Unmarked numbers belong to inactive results. The source made the active and inactive calls. Calls follow the shape of the dose curve; as a rule, active = well fitted inhibition curve with a large enough effect in the repeat runs; inconclusive = weak or mixed curves; inactive = no such curve, though single readings can be large or run the other way.
# Test: qHTS assay to identify small molecule antagonists of the thyroid receptor (TR) signaling pathway (AID 743065); also: nearly all actives have a fitted effect of over 55% in size
# Conditions: GH3.TRE-Luc, T3-stimulated luciferase inhibition, 23.5 h; series mostly up to 70.3 µM; activity, negative = inhibition: at the top concentration
# Text: U.S. Tox21 Program National Center for Advancing Translational Sciences [NCATS] NIH Chemical Genomics Center [NCGC] U.S. Environmental Protection Agency [EPA] National Institutes of Environmental Health Sciences [NIEHS] National Toxicology Program [NTP] U.S. Food and Drug Administration [FDA] Tox21 Assay Overview: Thyroid receptor (TR), a nuclear hormone receptor, plays an important role in development, proliferation, differentiation, metabolism, brain function, and cardiovascular system. […] To profile the Tox21 10K compound library in TR signaling, a cell-based GH3-TRE-Luc assay (GH3.TRE-Luc cell line, developed by the laboratory of Dr. Albertinka J. Murk, Wageningen University) was used to measure the inhibition of TR. GH3 (rat pituitary tumor) cells stably expressing a TR activity sensor consisting of two TR response elements and a luciferase reporter gene.
# Tox21 Assay Protocol Summary: GH3.TRE-Luc cells were dispensed at 1500 cells/4 uL/well into 1536-well white solid bottom plates using a Multidrop Combi dispenser (Thermo Fisher Scientific Inc., Waltham, MA). After the assay plates were incubated at 37 C for 4 hours, 23 nL of library compound or DMSO controls was transferred to the assay plates by a pintool station (Kalypsys, San Diego, CA), followed by addition of 1 ul of T3 (1 nM, final concentration in the wells) to stimulate TR transactivation. The assay plates were incubated at 37 C for 23.5 h, and then 1 uL of CellTiter-Fluor reagent (Promega, Madision, WI) of measuring cytotoxicity was added to each well using a Bioraptr Flying Reagent Dispenser (FRD) workstation (Beckman Coulter, Indianapolis, IN, USA). The plates were incubated at 37 C and 5% CO2 for additional 30 min, and fluorescence intensity was measured by a ViewLux plate reader (PerkinElmer, Shelton, CT). For measuring luciferase reporter gene activity, 4 uL of ONE-Glo Luciferase Assay reagent (Promega) was added to each well using a Bioraptr FRD (Beckman Coulter), followed by 30 min incubation at room temperature. The luminescence intensity of plates was recorded by a ViewLux plate reader (PerkinElmer, Shelton, CT).
# % is scaled to controls: 0 for no effect and ±100 for the full control effect; potency is read from the fitted curve at half-maximal effect.
SMILES,"activity, negative = inhibition",Potency
ClCC(Br)CBr (stereo not given),2.79%,–
IC(I)=C(I)I,–,6.11 µM (active)
O=[N+]([O-])C(Br)(CO)CO,–,23.7 µM (active) and 24.3 µM (active)
C=CCC1([C@H](C)CCC)C(=O)NC(=O)NC1=O,-7.68%,–
Cl/C=C\Cl,-0.821%,–
Cc1ccc(-c2c(Cl)nc(C#N)n2S(=O)(=O)N(C)C)cc1,–,13.7 µM (active)
CCc1ccc(C(=O)NN(C(=O)c2cc(C)cc(C)c2)C(C)(C)C)cc1,-11.2%,–
O=[N+]([O-])c1ccccc1CCl,-0.697% [at 95 µM],–
NNC(=O)c1cccnc1,-12.4% [at 95 µM],–
COc1nn(CSP(=S)(OC)OC)c(=O)s1,–,68.6 µM (active)
Brc1ccc(Oc2ccccc2)cc1,–,inactive
c1cc2ccc3cccc4ccc(c1)c2c34,-9.05% [at 95 µM],–
Cn1cc[n+](C)c1 (tested in a mixture with another compound),19.9% [at 95 µM],–
CCOP(=S)(OCC)SCn1nnc2ccccc2c1=O,–,61.1 µM (active)
COc1ccc(-c2ccccc2)cc1NNC(=O)OC(C)C,–,71.5 µM (active)
BrCC(Br)C1CCC(Br)C(Br)C1 (stereo not given),–,48.3 µM (active)
O=[N+]([O-])c1ccc(F)c([N+](=O)[O-])c1,–,61.7 µM (active)
COC(C)(C)CCC[C@H](C)C/C=C/C(C)=C/C(=O)OC(C)C,–,61.1 µM (active)
CCCCNP(N)(N)=S,18.5%,–
O=[Se]=O,–,21.5 µM (active)

SMILES,"activity, negative = inhibition",Potency
CCC(Br)(CC)C(=O)NC(N)=O,6.59%,–
C/C=C/C=O,22.7%,–
C=CC[C@]1(O)CC[C@H]2[C@@H]3CCC4=CC(=O)CCC4=C3C=C[C@@]21C,–,10.6 µM (active)
CCOc1ccc(C(C)(C)COCc2cccc(Oc3ccccc3)c2)cc1,-11.9%,–
OC(c1ccc(Cl)cc1)(c1ccc(Cl)cc1)c1cccnc1,–,54.5 µM (active)
O=C(Nc1ccccc1)Nc1ccnc(Cl)c1,–,27.3 µM (active)
O=C1NCN(c2ccccc2)C12CCN(CCCOc1ccc(F)cc1)CC2,–,16.8 µM (active)
ClCc1ccccc1,9.52%,–
O=[N+]([O-])c1cc(C(F)(F)F)cc([N+](=O)[O-])c1Cl,-0.0627% [at 95 µM],–
O=C1c2ccccc2C(=O)C1C(=O)C(c1ccccc1)c1ccccc1,-12.7%,–
COP(=S)(OC)Oc1ccc([N+](=O)[O-])cc1Cl,-23.8%,–
CCOC(=O)C(Cl)C(C)=O (stereo not given),11.1% [at 95 µM],–
Clc1cccc(SC2CCNCC2)n1,16.6%,–
O=C(NC(=O)c1c(F)cccc1F)Nc1cc(Cl)c(Oc2ncc(C(F)(F)F)cc2Cl)c(Cl)c1,–,8.27 µM (active)
C=CC(=O)OCC(C)O (stereo not given),-21.5% [at 95 µM],–
[CH3][Sn]([CH3])([Cl])[Cl],–,55.4 µM (active) and 68.6 µM (active)
CC(=O)[C@H]1CC[C@H]2[C@@H]3CC[C@H]4C[C@](C)(O)CC[C@]4(C)[C@H]3CC[C@]12C,0.0222%,–
CCOP(=O)(OCC)Oc1ccc([N+](=O)[O-])cc1,–,inactive
O=C1C(Cl)C(CCl)CN1c1cccc(C(F)(F)F)c1 (stereo not given),11.9%,–
Cc1ccc(N)cc1C,1.55% [at 95 µM],–
